# Results as given in PubChem BioAssay AID504861 (Broad Institute, 2011).
# The whole screen tested about 1,200 compounds, of which about 290 (24%) were called active. Not shown: some 3% with an inconclusive outcome.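 Rule for the calls: active = compounds lowering cell viability signal with fitted half-maximal concentration at most ten times their highest tested concentration; inconclusive = flat fit with 30 to 70% signal loss, or poor fit; inactive = the rest.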 Not all results are given here. A call without a number means that no potency is given here. Potency and affinity values are given separately.
# Assay: cytotoxicity in HEK293T cells – cell-based, CellTiter-Glo luminescence, cherry-picks, cytotoxicity control for LMP1 NF-kB inhibitor project, dose response (AID 504861)
# Conditions: HEK293T viability, CellTiter-Glo ATP luminescence, 48 h; series mostly up to 26 µM
row,SMILES,outcome
1,CCN(CC(=O)Nc1ccc(NC(C)=O)cc1)C(=O)c1cccnc1Sc1ccc(C)c(C)c1,inactive
2,Cc1ccccc1C(=O)NC(=S)Nc1ccc(N2CCN(C(=O)c3ccccc3)CC2)cc1,inactive
3,Cc1ccc(CNC(=O)C(=O)NCC2OCCN2S(=O)(=O)c2ccc(Cl)cc2)cc1 (centres undefined),inactive
4,CN1CCN(/N=C/c2ccc(N(c3ccccc3)c3ccccc3)cc2)CC1,inactive
5,COc1cccc(/C=N/Nc2ncnc(N)c2[N+](=O)[O-])c1OC,inactive
6,O=[N+]([O-])c1ccc(O)c(/C=N/Nc2ncnc3c2cnn3-c2ccccc2)c1,inactive
7,Cc1cc(C(=O)COc2cccnc2[N+](=O)[O-])c(C)n1-c1ccccc1F,inactive
8,Cc1ccsc1-c1nc(CSCC(=O)N2CCN(c3ccccc3)CC2)c(C)o1,inactive
9,Oc1c(N=NC(=S)Nc2ccccc2F)c2ccccc2n1Cc1ccc(F)cc1,inactive
10,COc1ccc(Cn2c(SCc3cc(C)ccc3C)nc3cc(OC)c(OC)cc3c2=N)cc1,inactive
11,COc1ccc(-c2cn3nc4c(nc3n2)CCCC4)cc1,inactive
12,CCOC(=O)C1=C(C)NC(C)=C(C(=O)OCC)C1C(=O)OCC(=O)N(C)C1CCS(=O)(=O)C1 (centres undefined),inactive
13,O=C(CCCN1C(=O)/C(=C/c2ccccc2Cl)SC1=S)NNC(=O)c1ccccc1Cl,inactive
14,Cc1cc(C(=O)CSc2nnc(-c3cccs3)o2)c(C)n1-c1ccccc1,inactive
15,O=C(O)CN1C(=O)/C(=C\c2ccccc2OCc2ccc(Cl)cc2Cl)SC1=S,inactive
16,O=c1c2cnn(-c3ccccc3)c2nc(-c2cccs2)n1-c1ccc(Br)cc1,inactive
17,COc1ccc(N2CCN(CCNC(=O)CCCn3c(=O)[nH]c4cc(Cl)ccc4c3=O)CC2)cc1,inactive
18,COc1ccc(NC(=O)c2ccc(-c3ccccc3)cc2)cc1S(=O)(=O)N1CCOCC1,inactive
19,COc1cc(C(=S)N2CCOCC2)cc(OC)c1OC(=O)c1ccc(F)cc1,inactive
20,CC(C)CCNC(=O)C1CCN(S(=O)(=O)c2ccc3c(c2)CC(C)N3C(=O)C2CC2)CC1 (centres undefined),inactive
21,COc1ccc(OC)c(S(=O)(=O)NC(C)CCc2ccccc2)c1 (centres undefined),inactive
22,COc1ccc(C(=O)CSc2nnc(Cc3ccccc3)o2)cc1,inactive

row,SMILES,outcome
1,Cc1ccc(-c2nc3cccnc3o2)cc1NC(=O)COc1ccc(C(C)(C)C)cc1,inactive
2,CCc1ccc(C(=O)COC(=O)c2cccc(N3C(=O)c4c(C)nc5ccccc5c4C3=O)c2)cc1,inactive
3,CCOC(=O)Cc1csc(N/N=C\c2ccc(N(C)C)cc2)n1,inactive
4,O=C(OCc1ccccc1F)c1cc2ccccc2cc1O,inactive
5,Cc1cc(OCC(=O)Nc2cnn(CCCC(=O)O)c2)ccc1Cl,inactive
6,C=CCn1c(SCc2ccc3nonc3c2)nnc1-c1cccs1,inactive
7,CCOC(=O)c1sc(NC(=O)CNCc2ccccn2)c(C(=O)OCC)c1C,inactive
8,Cc1ccc(-n2ccc(=O)c(C(=O)Nc3ccc(S(=O)(=O)N4CCOCC4)cc3)n2)cc1,inactive
9,Cc1ccnc(NC(=O)c2sc3ccccc3c2Cl)c1,inactive
10,Oc1c(N=NC(=S)Nc2ccccc2F)c2ccccc2n1Cc1ccccc1,inactive
11,Cc1ccc(S(=O)(=O)NC(CC(C)C)C(=O)NCC(c2ccco2)N2CCCCC2)cc1 (centres undefined),inactive
12,CCCCCn1c(N2CCOCC2)nc2c1c(=O)n(CC(N)=O)c(=O)n2C,inactive
13,O=C(NCCOc1ccccc1)c1ccc2c(c1)OCO2,inactive
14,C(=Cc1nc2ccccc2o1)c1ccc2c(c1)OCO2,inactive
15,Cc1cc(C)c(OCCn2ccnc2)c(C)c1,inactive
16,COc1ccc2oc(C(=O)NCCc3ccccc3)c(C)c2c1,inactive
17,COc1ccc(-c2nnc(NC(=O)c3ccc(S(=O)(=O)N4CCCc5ccccc54)cc3)o2)cc1,inactive
18,O=C1N[C@@H](Cc2c[nH]c3ccccc23)COC(=O)[C@H](Cc2ccc(F)cc2)C/C=C\C[C@H]1CC(=O)N(CCO)Cc1ccccc1,inactive
19,Cc1sc2ncnc(N3CCC(C(=O)Nc4ccccc4C(C)(C)C)CC3)c2c1C,inactive
20,Cc1sc2ncn(CC(=O)N3CCC(C(N)=O)CC3)c(=O)c2c1S(=O)(=O)N1CCOCC1,inactive
21,O=c1oc2ccccc2c(O)c1/C=N/c1ccccn1,inactive
22,CC1(C)Cc2nc3sc4c(SCC(=O)O)ncnc4c3cc2CO1,inactive

row,SMILES,outcome
1,COc1ccc(C(=O)N2CC(=O)Nc3ccccc32)cc1S(=O)(=O)N1CCCC1,inactive
2,CCOc1ccc(S(=O)(=O)N2CCC(C(=O)NCCc3ccc(S(N)(=O)=O)cc3)CC2)cc1,inactive
3,CCOc1ccc(NC(=S)N=Nc2c(O)[nH]c3ccccc23)cc1,inactive
4,CSc1oc(-c2ccc(F)cc2)nc1S(=O)(=O)c1ccc(F)cc1,inactive
5,O=C(CN1C(=O)C2C3C=CC(C3)C2C1=O)NCCC1=CCCCC1 (centres undefined),inactive
6,O=C(Cc1ccc(Cl)cc1)NCC(=O)N1CCCCC1,inactive
7,CCCCN1C2CCCC1CC(NC(=O)C1CCCCC1)C2 (centres undefined),inactive
8,CCc1sc(C(=O)Nc2nc(-c3ccccn3)cs2)cc1C,inactive
9,Cc1ccc(C(=O)Nc2nnc(SCC(=O)N3CCCc4ccccc43)s2)cc1,inactive
10,Cc1cccc(CNc2ncnc3ccc(-c4ccoc4)cc23)c1,inactive
11,COCCn1c(C)cc(C(=O)CSc2nnc3ccccn23)c1C,inactive
12,Cc1ccc(S(=O)(=O)N2c3ccccc3-c3c(ssc3=S)C2(C)C)cc1,inactive
13,Nc1ncnc2c1c(-c1ccc(Oc3ccccc3)cc1)cn2C1CCCC1,inactive
14,O=C(Nc1cc(C(F)(F)F)cc(C(F)(F)F)c1)Nc1cnn(-c2ccc([N+](=O)[O-])cc2)c1C(F)(F)F,inactive
15,CCOc1ccc(NC(=O)c2ccc(N3CC4CC(C3)c3cccc(=O)n3C4)c(NC(=O)c3cccnc3)c2)cc1 (centres undefined),inactive
16,Cc1cccc(S(=O)(=O)N2CCCc3ccccc32)c1,inactive
17,COc1ccc(OC)c(NC(=O)COc2coc(CN3CCc4ccccc43)cc2=O)c1,inactive
18,Nc1ccc(CCNc2ncnc3c2ncn3[C@@H]2O[C@H](CO)[C@@H](O)[C@H]2O)cc1,inactive
19,COc1ccc(-c2cc(C(F)(F)F)n3nc(C(=O)N4CCOCC4)nc3n2)cc1,inactive
20,O=C(Nc1ccc2c(c1)C(=O)OC2)c1ccc(C(F)(F)F)cc1,inactive
